ELG1 genotox: inducers of genotoxicity in HEK293T ELG1-luciferase cells; hit rate 1.3% among 330,000; AID 504466; Potency, µM (series often up to 46 µM), inactives show at the highest dose activity change, positive = activation, hits mostly activators; HEK293T ELG1-luciferase reporter, luminescence, 16 h; note: % of control where 0% means no effect; nearly all actives have a fitted effect of over 60% in size
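HEK293T cells expressing luciferase-tagged ELG1 were exposed to compound or DMSO vehicle for 16 hr at 37 °C and 5% CO2. Luciferase activity was then measured with ONE-Glo after 30 min at room temperature.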
KinaseGlo FLuc: blocks Kinase-Glo luciferase, a counter-screen artifact; Kinase-Glo luciferase, ATP luminescence, 8 min; Potency, µM (top dose mostly 38.3 µM), inactives show at the top dose activity change, negative = inhibition, usual class: inhibitors; hit rate 0.28% among 200,000; AID 1379; note: % is set by controls: 0 for no effect and ±100 for the full control effect; nearly all actives have a fitted effect of over 60% in size
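Compound is pinned into ATP-containing buffer (10 uM ATP, imidazole pH 7.2, 7 mM MgCl2). Kinase-Glo luciferase reagent is then added. Light output is recorded following an 8-min room-temperature incubation.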
NPC1 prom act: activates the NPC1 promoter; hit rate 2.4% among 320,000; Potency, µM (titrated, usually from 9.22 µM), inactives show at the highest dose activation, actives largely listed as activators; AID 485313; Huh7 NPC1 promoter luciferase reporter, 24 h; note: % of control where 0% means no effect; nearly all actives have a fitted effect of over 60% in size
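Luminescence from an NPC1 promoter-driven luciferase reporter in stably transfected Huh7 cells was measured after 24 h compound treatment at 37 °C, followed by 10 min ambient incubation with luciferase detection reagent.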
FLuc modulator: counter-screen for miR-21 project: firefly luciferase inhibitors or activators. P08659. purified FLuc, Km substrates, luminescence inhibition. Potency, µM (titrated, usually from 57.5 µM), for inactives: top-dose activity change, negative = inhibition, usual class: inhibitors. hit rate 6.9% among 360,000;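 note: plate controls were vehicle for no effect and reference inhibitor for full effect; nearly all actives have a fitted effect of over 55% in size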
Target sequence (P08659 whole entry, looked up): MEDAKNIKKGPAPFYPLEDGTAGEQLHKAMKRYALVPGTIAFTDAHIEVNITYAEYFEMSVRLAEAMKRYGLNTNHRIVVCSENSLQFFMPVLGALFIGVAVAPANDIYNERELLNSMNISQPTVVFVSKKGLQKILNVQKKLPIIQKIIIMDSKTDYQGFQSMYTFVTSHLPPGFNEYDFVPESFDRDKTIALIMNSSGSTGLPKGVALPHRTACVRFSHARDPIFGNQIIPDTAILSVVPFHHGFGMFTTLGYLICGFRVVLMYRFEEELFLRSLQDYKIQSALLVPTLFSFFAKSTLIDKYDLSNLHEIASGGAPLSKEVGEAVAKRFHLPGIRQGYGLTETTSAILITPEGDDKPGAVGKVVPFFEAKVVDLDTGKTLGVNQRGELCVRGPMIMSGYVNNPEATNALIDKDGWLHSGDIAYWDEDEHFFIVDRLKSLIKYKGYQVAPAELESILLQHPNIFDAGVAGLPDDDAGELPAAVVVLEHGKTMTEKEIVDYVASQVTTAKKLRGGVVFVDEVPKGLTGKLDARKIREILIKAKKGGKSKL
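Purified P. pyralis luciferase, 10 nM final, with Km-level 10 uM D-luciferin and 10 uM ATP in 50 mM Tris acetate pH 7.5, 10 mM Mg acetate, 0.01% Tween-20, 0.05% BSA; 6-point qHTS titration about 60 µM downward; luminescence read.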
Rab9 promoter act: activates the Rab9 promoter | Huh7 Rab9 promoter-luciferase reporter, luminescence, 24 h | Potency, µM (top dose mostly 9.22 µM), without a hit: top-dose activation, negative = inhibition, usual class: activators | hit rate 2.8% among 320,000; note: % of control where 0% means no effect; nearly all actives have a fitted effect of over 60% in size
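Cells were plated at 1500 per well in reduced-serum medium with 10% FBS and left 2 h. Compound in DMSO was then added for 24 h at 37 °C. Reporter signal was read by luminescence after 10 min with luciferase detection reagent.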
SMN2 splice up: SMN2 splice variant enhancement; HEK293 SMN2-luciferase splicing reporter, luminescence, 30-36 h; Potency, µM (top dose mostly 46.1 µM), for the others: at the highest dose activity change, positive = activation, most hits filed as activators; hit rate 2.8% among 210,000; note: % of control where 0% means no effect; nearly all actives have a fitted effect of over 55% in size
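HEK293 cells carry an SMN2 […]–luciferase reporter in which exon 7 inclusion puts luciferase in frame. Cells were plated 10-12 h before compound addition, then incubated 30-36 h at 37C. ONE-Glo luminescence was read; sodium butyrate at 4.5 mM final served as control.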
Starred values were filed as active, the others as inactive; ? = inconclusive; / = no result given; ! = not confirmed by another sample; [ ] = dose if it differs, or a comment. Rows were chosen to be rich in hits. Some 7.5% of all compounds tested hit in one or more screens of this group. Calls come from the whole dose curve; as a rule, active = well fitted curve in the direction sought with a large enough effect; inconclusive = small, poorly fitted or top-dose-only effect, or another doubt; inactive = no such curve, though single readings can be large; an effect the other way counts as inactive or inconclusive. Potency is the fitted concentration of half-maximal effect.

SMILES	ELG1 genotox	KinaseGlo FLuc	NPC1 prom act	FLuc modulator	Rab9 promoter act	SMN2 splice up
O=C(CSCc1ccccc1F)NCc1ccccc1	?	3%	?	24µM*	?	?
CN(C)c1ccc(C(=O)n2nnc3ccccc32)cc1	?	?	5%	0.13µM*	2%	2%
CCOc1ccc(NS(=O)(=O)c2cc(NC(=O)c3ccc(C)cc3)ccc2Cl)cc1	-5%	7%	-29%	13µM*	-27%	-68%
COc1ccc(NS(=O)(=O)c2ccc3c(c2)CC(C)N3C(C)=O)c(OC)c1 (stereo not given)	/	/	/	-7%	/	/
COc1ccc(-c2noc(-c3ccc(NC4CCCC4)c([N+](=O)[O-])c3)n2)cc1OC	/	/	/	13µM*	/	/
O=S(=O)(c1ccc(Br)cc1)c1nnn2c1nc(NCc1cccs1)c1sccc12	/	/	/	0%	/	/
COCCn1c(C)cc(C(=O)CSc2nnc3ccccn23)c1C	0.58µM*	?	?	1.3µM*	?	?
COC(=O)c1ccc(C(=O)Nc2ccc3nc(-c4ccncc4)[nH]c3c2)cc1	-1%	/	-6%	-5%	-5%	/
CC(C)(C)c1ccc(C(=O)NCCOc2ccccc2)cc1	0.73µM*	/	0.32µM*	0.34µM*	?	/
O=C(NNC(=O)c1cc(-c2ccccc2)nc2ccccc12)c1csc(N2CCOCC2)n1	-16%	/	-4%	?	5%	/
Cc1nc(NC(=O)/C=C/c2ccccc2)sc1C(=O)N(C)C	16%	3%	24%	13µM*	?	41%
CCn1cnc2cc(NS(=O)(=O)c3ccc(OC)c(OC)c3)ccc21	0%	/	0%	-1%	-2%	/
O=[N+]([O-])c1ccccc1OCCCn1cnc2ccccc21	?	0%	2.8µM*	5.4µM*	2µM*	11µM*
O=C(CSC1=Nc2ccccc2N=C(c2ccc(F)cc2)C1)Nc1cccc(C(F)(F)F)c1	/	/	/	-7%	/	/
O=C(Nc1c[nH]c(=O)[nH]c1=O)c1ccc2c(c1)C(=O)N(c1cccc([N+](=O)[O-])c1)C2=O	1%	/	0%	-1%	0%	/
Cc1cccc(NC(=O)CCN2C(=O)c3ccccc3C2=O)c1	-2%	/	2%	-11%	-6%	/
COc1ccc(/C=N/Nc2nc(Nc3ccccc3)nc(N3CCCCC3)n2)cc1OC	-7%	1%	?	1.1µM*	?	19%
Cc1ccc(N2CCN(C(=O)NCc3noc4ccccc34)CC2C)cc1 (stereo not given)	/	/	/	1%	/	/
Cn1ccs/c1=N\C(=O)Nc1cccc(C(F)(F)F)c1	4%	/	?	24µM*	28%	/
Cc1ccccc1/C(N)=N/OC(=O)c1cccs1	?	?	-1%	6.7µM*	18%	-3%[1.84 µM]
COc1ccc(-c2nnc(SCC(=O)Nc3cc(C)on3)o2)cc1	12%	2%	16%	-9%	27%	20µM*
Oc1ccccc1CNc1cnc2ccccc2c1	?	1%	?	11µM*	?	?
COc1ccc(C(=O)Nc2ccc(S(=O)(=O)N3CCOCC3)cc2)cc1OC	0%	2%	0%	2%	-6%	13%
Cc1[nH]nc(-c2ccc(O)cc2O)c1-c1nc2ccccc2s1	19%	-2%	0%	-13%	0%	-20%
CCn1c(SCc2nc3ccccc3s2)nnc1-c1cccs1	?	-5%	18%	15µM*	?	?
Cc1ccc2nc(-c3ccc(NC(=O)C(C)N4C(=O)c5ccccc5C4=O)cc3)sc2c1 (stereo not given)	?	2%	?	8.5µM*	29%	11µM*
Cc1ccc(/C=N/Nc2cccc(C(=O)O)c2)s1	?	2%	0.089µM*	0.95µM*	0.089µM*	0.25µM*
O=C(O)c1cc(O)ccc1NC(=O)c1cccc2ccccc12	-5%	/	-3%	?	3%	/
